# In the supplement of paper PMC3334620:
# Over roughly 33,000 sequences, “E-score (-0.5 to 0.5)” has its median near -0.056; the highest 2% begin near 0.38. Only a selection was taken, and the highest values are over-represented in it overall.
# Biological target: Stb4 (UniProt P50104)
# Test: PBM E-score (8-mer binding enrichment) (E-score (-0.5 to 0.5)); higher = stronger / more preferred TF binding
# Details: protein concentration: 200 nM; construct: GST-DNA-binding domain
# How it was run: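 E-scores (a modified Wilcoxon-Mann-Whitney statistic) were assigned by the Universal PBM Analysis Suite to every ungapped eight-base word pooled with its reverse complement. The input came from universal all-10-mer Agilent arrays made double-stranded by primer extension and probed with GST-tagged yeast transcription factors at about 100-200 nM. Fluorescent anti-GST detected bound protein, and masliner normalised the scans.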
# UniProt P50104, sequence (P50104 whole entry): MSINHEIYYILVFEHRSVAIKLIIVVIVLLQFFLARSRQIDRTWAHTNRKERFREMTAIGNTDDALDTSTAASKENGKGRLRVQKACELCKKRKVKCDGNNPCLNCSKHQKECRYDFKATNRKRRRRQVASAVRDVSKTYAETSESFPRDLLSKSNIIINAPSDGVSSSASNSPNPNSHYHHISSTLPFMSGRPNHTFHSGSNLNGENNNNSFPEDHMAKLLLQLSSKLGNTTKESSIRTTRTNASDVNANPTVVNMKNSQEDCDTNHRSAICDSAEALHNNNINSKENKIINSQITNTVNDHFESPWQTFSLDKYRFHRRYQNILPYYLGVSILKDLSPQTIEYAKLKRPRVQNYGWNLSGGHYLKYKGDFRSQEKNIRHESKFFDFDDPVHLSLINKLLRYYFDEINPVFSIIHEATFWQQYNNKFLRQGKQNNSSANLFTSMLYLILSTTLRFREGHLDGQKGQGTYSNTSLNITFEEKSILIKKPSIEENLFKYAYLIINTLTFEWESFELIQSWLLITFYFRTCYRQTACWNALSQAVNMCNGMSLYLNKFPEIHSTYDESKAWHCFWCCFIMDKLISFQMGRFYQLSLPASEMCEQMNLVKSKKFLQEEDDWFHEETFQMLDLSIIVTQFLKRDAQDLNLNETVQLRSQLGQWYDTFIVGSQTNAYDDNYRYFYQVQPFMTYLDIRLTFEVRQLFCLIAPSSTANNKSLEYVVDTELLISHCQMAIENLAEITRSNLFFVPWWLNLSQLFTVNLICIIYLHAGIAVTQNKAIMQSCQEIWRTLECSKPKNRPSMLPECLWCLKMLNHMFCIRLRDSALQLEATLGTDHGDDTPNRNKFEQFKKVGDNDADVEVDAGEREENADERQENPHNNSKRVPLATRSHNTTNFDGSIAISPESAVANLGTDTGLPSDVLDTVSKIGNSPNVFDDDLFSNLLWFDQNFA
row,Sequence,PBM E-score
1,CGTTCTCC,-0.0997
2,TCAGAGGA,-0.183
3,ACTCGGGA,0.44
4,ATAAGCGA,0.0555
5,GACCCCGA,0.288
6,CGAGAAGA,0.0362
7,CCGGATCG,0.413
8,CTCGGTAC,0.383
9,ATAATCAT,-0.0964
10,CTTTTCAC,-0.191
11,CCATCGCA,-0.229
12,GCCCGGAC,0.229
13,CGGGAATA,0.417
14,CACGGCCC,0.0623
15,TAGCCTCA,-0.198
16,CCGAAATC,0.405
17,GCATCCTA,-0.163
18,ACGAAGGC,-0.0627
19,CCGGTAGA,0.264
20,ATTGGGTG,-0.0143
21,GTCCGAAC,0.335
22,GCCGGAAA,0.401
23,CCAGCCCC,-0.0533
24,GCCTACGC,-0.306
25,ACCCTCGG,0.426

row,Sequence,PBM E-score
1,CACGAAGA,-0.255
2,ACCCGAAA,0.435
3,GGTTCGGA,0.442
4,AGCCGACG,0.353
5,CCGAAAGG,0.363
6,CCCCGAAA,0.34
7,AAACAGTT,-0.0803
8,CGGCTAAA,0.388
9,AAACCCGT,-0.00663
10,AGGGTATA,-0.029
11,ACGCTCGC,-0.227
12,CGGACAAG,0.138
13,AATCGGAC,0.133
14,CTCGGCAC,0.451
15,ATCGAGAA,-0.157
16,CGCATCCA,-0.126
17,AGGTCGCC,0.00267
18,ATGGTTTG,0.117
19,ACGTTCAG,-0.252
20,CCGAGGAG,0.393
21,CGGATATC,0.426
22,AGGGTATC,-0.0302
23,ACTGATCT,-0.0326
24,ACTCGGTG,0.124
25,TACCGGTA,0.149

row,Sequence,PBM E-score
1,GCGGGAAA,0.306
2,ATATCCAA,0.0444
3,AGCTCGCG,-5e-05
4,GTTTAGAA,-0.0425
5,AGATCAGC,0.0618
6,CCGACGCG,0.397
7,AGACCCGC,0.174
8,GCGGGGGA,0.0109
9,ACAGATTG,-0.0283
10,AACTGGAA,-0.0984
11,GGCTCGTA,-0.0188
12,CTGTCGGA,0.353
13,ATATCGGA,0.383
14,CCGAGTAG,0.391
15,GGCCGAGA,0.347
16,CTCAGATA,-0.00864
17,TACCCGAA,0.476
18,ATTCCGAC,0.416
19,GTAGCAAA,-0.0766
20,CAATTTCG,0.0914
21,CATGCCAA,-0.257
22,TCTCCAAA,-0.144
23,CCGAATCA,0.361
24,CATCGGGC,0.181
25,CAGCCGAA,0.392

row,Sequence,PBM E-score
1,ATCCGGCA,0.38
2,GTACTGTA,-0.171
3,TAACTTCA,-0.143
4,CAGCTTTC,-0.0811
5,CGTCTTGC,0.125
6,CCCCGCTC,-0.0289
7,ATGGCAGC,-0.171
8,CGCTCGCC,-0.0544
9,CGGATCAC,0.397
10,CCGAGGGA,0.386
11,GCGTCGAA,-0.0895
12,GCTCGGCC,0.289
13,ACTTCCGG,0.411
14,CTCTTTGA,-0.285
15,CACGCATG,-0.209
16,AATAACTC,-0.0405
17,CGGATCAG,0.33
18,CGCCGAAA,0.34
19,AATCGAAT,0.00368
20,ATCGGGTG,0.366
21,GGGATATA,0.168
22,CCTCGCTA,-0.29
23,ATCTACCA,-0.135
24,ATACGAAT,-0.0803
25,GTCGCAGA,-0.195

row,Sequence,PBM E-score
1,CCGAGACA,0.372
2,ACGAGCGG,0.0575
3,CCGAAGAG,0.417
4,AAAGAAAC,0.0504
5,GTCCGGAC,0.283
6,TAGCCCGA,0.245
7,CCGTTCCA,0.183
8,CCGAGATC,0.435
9,ACTCCGAC,0.32
10,GTCGGACA,0.22
11,CACGCTTC,0.0187
12,GTATTATA,0.0782
13,GGGAACCA,-0.0292
14,GATGCGGC,0.0547
15,AGATCCCG,0.407
16,GCCGAGGC,0.436
17,AACGACTA,-0.151
18,CCGACCCG,0.407
19,ACGTGATA,-0.167
20,CGTGCCCA,0.00213
21,AACCGCCG,0.22
22,ACGGCTAA,0.264
23,GAACCCGA,0.338
24,GCACCCGA,0.434
25,CACCCGAC,0.384

row,Sequence,PBM E-score
1,GCTAGACC,-0.0645
2,CGGAACGC,0.407
3,AATCGGAA,0.425
4,ACGTCGGG,0.349
5,CCGACTAA,0.29
6,ATACCCAA,-0.0395
7,AAGCCGAA,0.407
8,CGGAACCA,0.41
9,CTGCGAAC,-0.298
10,ATTAGAAT,-0.0347
11,ATATCCAG,-0.114
12,GCTCAACC,-0.206
13,AACCTCGA,-0.0623
14,ACTGAGTC,-0.0516
15,CGTTCCAG,-0.0906
16,AGTTCGGA,0.442
17,GAGAAGAA,0.0753
18,CGGACCTC,0.124
19,CGATTATC,0.15
20,ACGAACAA,0.079
21,AGACGGGA,0.174
22,AATACAGT,-0.194
23,AACGGATG,0.304
24,TCACGGCA,0.114
25,AATGCCGA,0.415

row,Sequence,PBM E-score
1,ACGAGGCC,-0.0545
2,AGTAGATA,-0.0337
3,CCGGATAA,0.452
4,CCGAGTCC,0.403
5,ACGGATCT,0.28
6,CCTCCCGC,0.133
7,GTTCCCAA,-0.009
8,AGGCTGGG,-0.236
9,AACCGACG,0.304
10,ACGAAGTA,-0.0487
11,ATACATGA,-0.212
12,CCGGGACA,0.326
13,AATCCGAT,0.368
14,CAGCATCC,0.121
15,ACTCTCGC,-0.0541
16,CAAATCCC,0.141
17,CATTCCGG,0.358
18,ATCTTAAG,-0.187
19,CCGACGCC,0.343
20,AATCCGGG,0.306
21,ATCTGCAT,-0.071
22,ACGGATCA,0.325
23,CTCGGCAG,0.444
24,AACCGCGG,0.291
25,AACGGAAC,0.348

row,Sequence,PBM E-score
1,AGGATAAC,-0.159
2,GGAGTATA,0.235
3,CTCGGACA,0.366
4,ACACGAAG,0.00748
5,GCAGCCGC,0.154
6,CCCGGAAA,0.39
7,AGGGTGTA,-0.093
8,ATACCCTG,-0.0928
9,CCTCTCCA,-0.309
10,CTTCTTGC,-0.0322
11,AACGGATC,0.306
12,AACTTCTC,0.0267
13,CACCGTCA,-0.13
14,CGGATAGC,0.394
15,CTTCCAAA,-0.174
16,CGGGTTTC,0.277
17,GAAGCCGA,0.401
18,CCAGCGCC,-0.0109
19,ACGAAACC,-0.0179
20,GACCCGGA,0.323
21,CACCGGAA,0.412
22,CTTCTGTC,-0.158
23,AAAGCTCA,-0.202
24,GTACCCAA,-0.0334
25,GCGTCCGA,0.282

row,Sequence,PBM E-score
1,ATCGGAGG,0.199
2,CACTTCCA,-0.0868
3,ACTTGGTA,-0.265
4,CGTCTTTA,-0.0915
5,CACGGAAA,0.352
6,GATCCCGC,0.225
7,CAACCACC,0.0572
8,CTGAACTC,-0.175
9,ACTCTCGA,-0.214
10,CTAGTCCA,-0.153
11,AAGGTAGG,-0.0211
12,ACGGATAG,0.381
13,GTCTAGAC,-0.342
14,CCCCGATA,0.145
15,ACCCAGCG,-0.0996
16,CACGGGAC,0.214
17,ACCGCGTG,0.053
18,CATCCGTC,0.308
19,GTTCCCCA,-0.244
